# Test results reported in PubChem BioAssay (NCATS).
# Values joined by “and” are separate entries in the source; they are usually repeats but may differ in a detail not shown here. Identical values can stand only once. Results filed as inconclusive are left out. Where a call stands in place of a potency, no number is given. The source holds several records for some structures; these can differ, active in one and inactive in another. Active and inactive are the calls of the source. Unless noted, calls follow the shape of the dose curve; as a rule, active = well fitted curve in the direction sought with a large enough effect; inconclusive = small, poorly fitted or top-dose-only effect, or another doubt; inactive = no such curve, though single readings can be large; an effect the other way counts as inactive or inconclusive.
# Tests used:
# [1] = Primary qHTS to identify inhibitors of SARS-CoV-2 cell entry (AID 1645846; calls by dose curve; also: nearly all actives have a fitted effect of over 45% in size; also: potency is read from the fitted curve at half-maximal effect); details: SARS-CoV-2 pseudovirus cell entry assay, luminescence; activity change, negative = inhibition: at 57.1 µM (top of the series) unless noted; series mostly up to 57.1 µM
# Summary of the method: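 HEK293 cells stably expressing human ACE2, pre-treated 1 h with compound, then infected with MLV particles pseudotyped with Wuhan-Hu-1 spike (C-terminal 19-aa truncation). Luciferase luminescence after 48 h at 37 °C, normalised to spike PP and bald PP.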
# [2] = molecular target: Papain (Carica papaya) (UniProt P00784); test: Primary qHTS assay for inhibitors of the protease papain (AID 1645873); details: papain Z-FR-AMC cleavage, AMC fluorescence; series mostly up to 49.8 µM;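 also: papain turnover of Z-FR-AMC read as the AMC fluorescence gain over 10 min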
# Sequence of Papain (Carica papaya) (P00784 whole entry, looked up, the tested form may be a part): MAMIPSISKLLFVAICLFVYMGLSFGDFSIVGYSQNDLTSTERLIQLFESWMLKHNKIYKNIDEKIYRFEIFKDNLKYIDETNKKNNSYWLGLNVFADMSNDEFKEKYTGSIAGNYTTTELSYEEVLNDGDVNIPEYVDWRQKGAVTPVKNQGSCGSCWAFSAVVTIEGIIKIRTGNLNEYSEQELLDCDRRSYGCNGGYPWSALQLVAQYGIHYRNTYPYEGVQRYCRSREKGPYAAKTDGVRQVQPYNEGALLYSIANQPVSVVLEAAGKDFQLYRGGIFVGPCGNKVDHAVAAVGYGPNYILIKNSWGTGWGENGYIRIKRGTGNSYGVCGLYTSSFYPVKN
# [3] = Primary qHTS for inhibitors of nuclear receptor binding SET domain protein 2 (NSD2) in an isogenic RCH-ACV NSD2 p.E1099K mutant (9B) (AID 1645876); details: RCH-ACV NSD2 E1099K (9B) viability, CellTiter-Glo, 72 h; series mostly up to 44.9 µM; also: nearly all actives have a fitted effect of over 70% in size; also: potency is read from the fitted curve at half-maximal effect
# [4] = Primary qHTS for inhibitors of nuclear receptor binding SET domain protein 2 (NSD2) in an RCH-ACV wild type WT cells (2C) (AID 1645877); details: RCH-ACV (leukaemia line) NSD2 WT (2C) viability, CellTiter-Glo, 72 h; series mostly up to 44.9 µM; also: nearly all actives have a fitted effect of over 70% in size; also: potency is read from the fitted curve at half-maximal effect
# [5] = molecular target: Catechol O-methyltransferase (Homo sapiens) (UniProt P21964); test: Confirmatory Screen for Target Class Profiling of Small Molecule Inhibitors of Methyltransferases (AID 1745852); details: MTase-Glo luminescence, SAH detection, recombinant enzyme; measured here: COMT max response; stronger effect = lower value
# Sequence of Catechol O-methyltransferase (Homo sapiens) (P21964 whole entry, looked up): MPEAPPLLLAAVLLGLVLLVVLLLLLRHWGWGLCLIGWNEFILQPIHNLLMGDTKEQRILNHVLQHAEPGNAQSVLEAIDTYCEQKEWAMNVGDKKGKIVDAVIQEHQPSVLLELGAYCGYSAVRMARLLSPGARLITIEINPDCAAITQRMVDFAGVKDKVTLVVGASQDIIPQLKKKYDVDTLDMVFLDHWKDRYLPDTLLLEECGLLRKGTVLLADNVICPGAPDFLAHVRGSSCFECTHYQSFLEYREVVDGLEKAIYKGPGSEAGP
# [6] = molecular target: Rap guanine nucleotide exchange factor 3 (Homo sapiens) (UniProt O95398); test: Confirmatory qHTS for antagonist of cAMP-regulated guanine nucleotide exchange factor 3 (EPAC1) (AID 1645880); details: EPAC1 Rap1B-BODIPY-GDP exchange, fluorescence; series mostly up to 115 µM; also: nearly all actives have a fitted effect of over 55% in size
# Sequence of Rap guanine nucleotide exchange factor 3 (Homo sapiens) (O95398 whole entry, looked up): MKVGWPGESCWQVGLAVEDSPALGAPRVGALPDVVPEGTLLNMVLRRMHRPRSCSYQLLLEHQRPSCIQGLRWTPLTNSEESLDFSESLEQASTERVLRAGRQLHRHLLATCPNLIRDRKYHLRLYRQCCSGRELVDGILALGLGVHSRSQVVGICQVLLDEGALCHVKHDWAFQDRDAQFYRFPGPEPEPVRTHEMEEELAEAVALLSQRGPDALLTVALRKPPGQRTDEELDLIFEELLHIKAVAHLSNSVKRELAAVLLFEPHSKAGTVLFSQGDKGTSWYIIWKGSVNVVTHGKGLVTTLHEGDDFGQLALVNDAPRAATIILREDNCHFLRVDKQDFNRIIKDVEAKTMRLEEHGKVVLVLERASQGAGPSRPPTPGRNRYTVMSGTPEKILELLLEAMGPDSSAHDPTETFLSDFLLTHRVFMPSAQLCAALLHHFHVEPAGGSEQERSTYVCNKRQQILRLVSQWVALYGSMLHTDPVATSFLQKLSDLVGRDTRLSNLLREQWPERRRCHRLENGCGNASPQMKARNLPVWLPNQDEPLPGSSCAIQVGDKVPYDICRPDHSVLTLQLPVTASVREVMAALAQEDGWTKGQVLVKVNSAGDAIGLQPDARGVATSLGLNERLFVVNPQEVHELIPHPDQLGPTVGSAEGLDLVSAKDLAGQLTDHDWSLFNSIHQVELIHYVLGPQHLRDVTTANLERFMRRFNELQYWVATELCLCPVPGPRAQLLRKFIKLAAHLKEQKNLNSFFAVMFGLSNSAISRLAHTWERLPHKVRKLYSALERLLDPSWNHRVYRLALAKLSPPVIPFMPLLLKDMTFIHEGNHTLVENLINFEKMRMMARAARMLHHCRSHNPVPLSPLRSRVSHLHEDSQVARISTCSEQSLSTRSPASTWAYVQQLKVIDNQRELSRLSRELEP
# Summary of the method: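 Nucleotide exchange uses 100 nM EPAC1, 250 nM RAP1B-BODIPY-GDP and 50 uM GDP, with compounds in a concentration-titration series. After 5 min at room temperature, fluorescence (480 nm ex/540 nm em) is read every 5 min for 30 min. Data are normalized to control ATA and DMSO.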
# [7] = molecular target: Rap guanine nucleotide exchange factor 4 (Homo sapiens) (UniProt Q8WZA2); test: Confirmatory qHTS for agonist of cAMP-regulated guanine nucleotide exchange factor 4 (EPAC2) (AID 1645884); details: EPAC2 GEF activity, Rap1B-BODIPY-GDP fluorescence, percent relative to cAMP agonist control; series mostly up to 154 µM;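 also: nucleotide exchange releases bodipy-GDP from Rap1 and this lowers its fluorescence; nearly all actives have a fitted effect of over 65% in size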
# Sequence of Rap guanine nucleotide exchange factor 4 (Homo sapiens) (Q8WZA2 whole entry, looked up): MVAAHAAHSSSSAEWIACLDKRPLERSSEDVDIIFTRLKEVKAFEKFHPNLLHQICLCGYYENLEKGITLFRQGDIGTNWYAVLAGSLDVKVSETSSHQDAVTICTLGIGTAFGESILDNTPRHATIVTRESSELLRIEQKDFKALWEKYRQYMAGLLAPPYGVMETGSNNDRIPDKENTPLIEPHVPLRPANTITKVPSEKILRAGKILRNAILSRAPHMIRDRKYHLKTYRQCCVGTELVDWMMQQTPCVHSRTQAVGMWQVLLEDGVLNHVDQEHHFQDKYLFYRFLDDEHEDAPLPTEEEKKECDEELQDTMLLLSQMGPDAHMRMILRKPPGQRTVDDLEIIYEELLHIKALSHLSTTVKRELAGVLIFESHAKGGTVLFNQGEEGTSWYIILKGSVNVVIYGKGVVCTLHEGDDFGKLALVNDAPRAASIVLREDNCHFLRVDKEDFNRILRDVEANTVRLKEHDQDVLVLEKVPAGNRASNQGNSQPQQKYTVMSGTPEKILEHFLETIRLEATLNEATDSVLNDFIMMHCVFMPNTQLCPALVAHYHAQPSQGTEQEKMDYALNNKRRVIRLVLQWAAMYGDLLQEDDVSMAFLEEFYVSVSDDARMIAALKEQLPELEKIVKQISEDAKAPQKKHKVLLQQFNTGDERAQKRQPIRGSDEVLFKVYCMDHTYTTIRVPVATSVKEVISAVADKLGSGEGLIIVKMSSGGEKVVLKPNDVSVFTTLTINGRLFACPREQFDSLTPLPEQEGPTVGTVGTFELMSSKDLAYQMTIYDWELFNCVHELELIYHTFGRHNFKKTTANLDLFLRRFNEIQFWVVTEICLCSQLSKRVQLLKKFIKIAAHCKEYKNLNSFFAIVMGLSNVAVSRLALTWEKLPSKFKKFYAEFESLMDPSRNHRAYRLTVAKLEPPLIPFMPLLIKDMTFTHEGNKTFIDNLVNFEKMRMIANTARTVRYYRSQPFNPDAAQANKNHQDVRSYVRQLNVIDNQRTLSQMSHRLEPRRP
# [8] = molecular target: Rap guanine nucleotide exchange factor 4 (Homo sapiens) (UniProt Q8WZA2); test: Confirmatory qHTS for antagonist of cAMP-regulated guanine nucleotide exchange factor 4 (EPAC2) (AID 1645885); details: EPAC2 Rap1B-BODIPY-GDP exchange fluorescence, biochemical; series mostly up to 12.7 µM; also: nearly all actives have a fitted effect of over 25% in size; also: potency is read from the fitted curve at half-maximal effect
# [9] = molecular target: Rap guanine nucleotide exchange factor 3 (Homo sapiens) (UniProt O95398); test: Confirmatory qHTS for agonist of cAMP-regulated guanine nucleotide exchange factor 3 (EPAC1) (AID 1645881); details: EPAC1 Rap1B BODIPY-GDP exchange fluorescence, 100% = cAMP control response; series mostly up to 154 µM;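 also: EPAC1 catalysed release of BODIPY-GDP from Rap1B seen as fluorescence loss; nearly all actives have a fitted effect of over 75% in size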
smiles,measurement,setting,value
C[C@@H]1O[C@@H](O[C@H]2C[C@@H](O)[C@]3(CO)[C@H]4[C@H](O)C[C@]5(C)[C@@H](C6=CC(=O)OC6)CC[C@]5(O)[C@@H]4CC[C@]3(O)C2)[C@H](O)[C@H](O)[C@H]1O,"activity change, negative = inhibition",[1],-97.3% and -94.1%
same,Potency,[2],inactive
same,Potency,[3],29.9 nM (active) and 50.2 nM (active) and 41.7 nM (active)
same,Potency,[4],37.6 nM (active) and 100 nM (active) and 66.1 nM (active)
Nc1ccncc1,"activity change, negative = inhibition",[1],-28.2% [at 114 µM]
same,Potency,[2],inactive
same,Potency,[3],inactive
same,activity,[5],0%
CC(C)CC(N(C)C)C1(c2ccc(Cl)cc2)CCC1 (stereo not drawn),"activity change, negative = inhibition",[1],2.03%
same,Potency,[3],inactive
CC1Cc2ccccc2N1NC(=O)c1ccc(Cl)c(S(N)(=O)=O)c1 (stereo not drawn),Potency,[1],inactive
same,"activity change, negative = inhibition",[1],3.64%
NC(=O)OCC(COC(N)=O)c1ccccc1,Potency,[1],inactive
same,"activity change, negative = inhibition",[1],-1.23%
NCC(CC(=O)O)c1ccc(Cl)cc1 (stereo not drawn),"activity change, negative = inhibition",[1],0.754% [at 0.702 µM]
same,Potency,[2],inactive
same,"activity change, negative = viability loss",[3],3.1% [at 0.588 µM] (inactive)
same,"activity change, negative = cell killing",[4],-19.2% [at 0.588 µM] (inactive)
Nc1ccn([C@@H]2O[C@H](CO)[C@@H](O)C2(F)F)c(=O)n1,Potency,[1],3.16 µM (active)
same,"activity change, negative = inhibition",[1],-96.3%
O=C1CC[C@@]2(O)[C@H]3Cc4ccc(O)c5c4[C@@]2(CCN3CC2CC2)[C@H]1O5,"activity change, negative = inhibition",[1],-8.92%
same,Potency,[3],inactive
CC(O)(CS(=O)(=O)c1ccc(F)cc1)C(=O)Nc1ccc(C#N)c(C(F)(F)F)c1 (stereo not drawn),"activity change, negative = inhibition",[1],-21.9%
same,Potency,[2],inactive
N[C@@H]1C[C@H]1c1ccccc1,Potency,[1],inactive
same,"activity change, negative = inhibition",[1],-29.3%
same,Potency,[3],inactive
CC(C(=O)O)c1cccc(C(=O)c2ccccc2)c1 (stereo not drawn),Potency,[1],inactive
same,"activity change, negative = inhibition",[1],-2.03%
Oc1cccc2cccnc12,"activity change, negative = inhibition",[1],-23.4%
same,Potency,[3],15.4 µM (active) and inactive
Fc1ccc(C(OCCN2CCN(CCCc3ccccc3)CC2)c2ccc(F)cc2)cc1,Potency,[1],17.8 µM (active)
same,Potency,[2],inactive
same,Potency,[3],6.68 µM (active) and 11.8 µM (active)
CN1CCN(C(=O)O[C@H]2c3nccnc3C(=O)N2c2ccc(Cl)cn2)CC1,Potency,[1],inactive
same,Potency,[3],inactive
CCN(CC)C(=O)N[C@@H]1C=C2c3cccc4[nH]cc(c34)C[C@@H]2N(C)C1,"activity change, negative = inhibition",[1],3.33%
same,Potency,[3],inactive
O=c1[nH]c2ccccc2n1CCCN1CCC(n2c(=O)[nH]c3cc(Cl)ccc32)CC1,"activity change, negative = inhibition",[1],-22.6%
same,Potency,[2],inactive
Cc1ncc(CNC(=O)N(CCCl)N=O)c(N)n1,Potency,[1],inactive
same,Potency,[2],inactive
same,Potency,[3],inactive
same,Potency,[4],inactive
CC(C)=CC1C(C(=O)OCc2cccc(Oc3ccccc3)c2)C1(C)C (stereo not drawn),Potency,[6],inactive
same,outcome,[7],inactive
same,Potency,[8],inactive
O=c1[nH]c2ccccc2n1C1CCN(CCCC(c2ccc(F)cc2)c2ccc(F)cc2)CC1,Potency,[6],inactive
same,outcome,[7],inactive
Oc1cc(Cl)ccc1Oc1ccc(Cl)cc1Cl,Potency,[8],52 µM (active)
CN(C)CCc1ccc(O)cc1,Potency,[3],inactive
Cc1ccc(-c2nc3ccc(C)cn3c2CC(=O)N(C)C)cc1,Potency,[3],inactive
same,Potency,[4],inactive
CC(C)(C)CC(C)(C)c1ccc(O)cc1,Potency,[3],24.3 µM (active)
same,outcome,[9],inactive
same,outcome,[7],inactive
same,Potency,[8],49.4 µM (active) and 56.9 µM (active)
CC1OC(C)OC(C)O1 (stereo not drawn),Potency,[3],inactive
N[C@@H](Cc1ccc(N(CCCl)CCCl)cc1)C(=O)O,Potency,[3],2.99 µM (active) and 2.63 µM (active)
CCOC(=O)C1(c2ccccc2)CCN(CCC(C#N)(c2ccccc2)c2ccccc2)CC1,Potency,[3],5.96 µM (active)
CC[N+]1(C)CCCC(OC(=O)C(O)(c2ccccc2)c2ccccc2)C1 (stereo not drawn),Potency,[3],inactive
same,Potency,[4],inactive
OCCOc1ccccc1,Potency,[3],inactive
